According to PubChem BioAssay (NCI):
This is part of a sample that, as a whole, favours compounds with a hit. Of some 83,000 tested, about 20% had one in any assay.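 For each line, cells grew in 96-well plates with the test compound present at a single concentration for 48 hours.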 Values without a mark were called inactive. Activity calls are given as the source filed them. The calls were made as follows: active = growth percent below 10; inactive = the rest.

Tests used:
Test in all cases: NCI-60 one-dose screen, 48 h (100 = growth as untreated, 0 = no growth, -100 = all killed)
Settings in all cases: 10 µM
[1] = tested on: T-47D breast
[2] = tested on: BT-549 breast
[3] = tested on: MDA-MB-435 melanoma
[4] = tested on: SW-620 colon
[5] = tested on: MCF7 breast
[6] = tested on: HCT-116 colon
[7] = tested on: HCC-2998 colon
[8] = tested on: KM12 colon
[9] = tested on: MDA-MB-468 breast

O=c1[nH]c2ccc(Cl)cc2cc1CSc1ccc(Nc2nccc(-c3ccc4ccccc4c3)n2)cc1
growth [1]: 100% | growth [2]: 83.4% | growth [3]: 84.7% | growth [4]: 17.6% | growth [5]: 29.2% | growth [6]: 55% | growth [7]: 79.6% | growth [8]: 53% | growth [9]: 15.2%

O=c1cc(-c2ccccc2)oc2cc(OCCCNCc3ccccc3)cc(O)c12
growth [1]: -64.7% (active) | growth [2]: 46.8% | growth [3]: -44.2% (active) | growth [4]: -13.8% (active) | growth [5]: -30% (active) | growth [6]: -68.7% (active) | growth [7]: -95.8% (active) | growth [8]: -38.3% (active) | growth [9]: -59.5% (active)

O=C(Nc1nc2ccccc2s1)c1ccc(Br)cc1
growth [1]: 44.1% | growth [2]: 90.3% | growth [3]: 88.8% | growth [4]: 95% | growth [5]: 41.6% | growth [6]: 86.2% | growth [7]: 78.3% | growth [8]: 72.4% | growth [9]: 37.9%

COc1cnc2c(c1)C(=O)c1c-2n(CCCNC(C)C)c(=O)c2cc(OC)c(OC)cc12
growth [1]: 36.2% | growth [2]: 56.4% | growth [3]: 44% | growth [4]: -24.9% (active) | growth [5]: 11.8% | growth [6]: 25.5% | growth [7]: 48.9% | growth [8]: 29.5% | growth [9]: 8.82% (active)

O=C(NCCCCC(c1ccc(F)cc1)c1ccc(F)cc1)NCCCc1cccnc1
growth [1]: 5.2% (active) | growth [2]: -16.4% (active) | growth [3]: 11.9% | growth [4]: 17.3% | growth [5]: 13.2% | growth [6]: 3.26% (active) | growth [7]: 29.2% | growth [8]: 18% | growth [9]: -3.04% (active)

Cc1ccc(-c2ccc(SCC(=O)Nc3ccc(Cl)c(C(F)(F)F)c3)nn2)cc1
growth [1]: 26.2% | growth [2]: 25.4% | growth [3]: -18.8% (active) | growth [4]: 24.2% | growth [5]: 15.9% | growth [6]: 10.3% | growth [7]: 12.9% | growth [8]: 24.7% | growth [9]: -31% (active)

Cc1ccc(/C(N)=N/c2sc(-c3ccccc3)nc2-c2ccccc2)cc1
growth [1]: 58.3% | growth [2]: 88.4% | growth [3]: 79.6% | growth [4]: 79.4% | growth [5]: 55.9% | growth [6]: 53.5% | growth [7]: 79.8% | growth [8]: 41.4% | growth [9]: 75.6%

COC(=O)CC1CC1C1Cc2c(nc(N(C)S(C)(=O)=O)nc2C(C)C)-c2ccc(F)cc21 (stereo not drawn)
growth [1]: 63.8% | growth [2]: 64.8% | growth [3]: 87.2% | growth [4]: 66% | growth [5]: 67.1% | growth [6]: 44.4% | growth [7]: 101% | growth [8]: 76.2% | growth [9]: 74.9%

COc1ccc2cc([C@H](C)C(=O)NCc3ccccc3)ccc2c1
growth [1]: 41.5% | growth [2]: 42.8% | growth [3]: -13.2% (active) | growth [4]: 29.3% | growth [5]: 22.5% | growth [6]: 37% | growth [7]: 50.7% | growth [8]: 39.1% | growth [9]: -20.3% (active)

O=c1oc2ccc(-c3ccc(F)cc3F)cc2c(=O)n1-c1ccc(F)c(Cl)c1
growth [1]: -11.8% (active) | growth [2]: -51.9% (active) | growth [3]: -17.7% (active) | growth [4]: 3.17% (active) | growth [5]: -17.2% (active) | growth [6]: 4.77% (active) | growth [7]: 2.58% (active) | growth [8]: -22.7% (active) | growth [9]: -47% (active)

CC1(c2ccccc2)NC(=O)N(CC(=O)Nc2ccc(C(=O)/C=C/C=C/c3ccccc3)cc2)C1=O (stereo not drawn)
growth [1]: 17% | growth [2]: 38.9% | growth [3]: 37.1% | growth [4]: 48.3% | growth [5]: 3.54% (active) | growth [6]: 27.1% | growth [7]: 87.2% | growth [8]: 21% | growth [9]: 3.2% (active)

COc1ccc(C(=O)Nc2sc3c(c2C#N)CCC(=O)C3)cc1C(F)(F)F
growth [1]: -51.2% (active) | growth [2]: -58.3% (active) | growth [3]: -21.7% (active) | growth [4]: -30.7% (active) | growth [5]: -10.1% (active) | growth [6]: 0.735% (active) | growth [7]: 6.84% (active) | growth [8]: 10.4% | growth [9]: -38.9% (active)

COc1ccc(-c2c(N)c(=O)n(C)c3ccccc23)cc1
growth [1]: 57.2% | growth [2]: 43% | growth [3]: 59.2% | growth [4]: 65.5% | growth [5]: 24.8% | growth [6]: 37.5% | growth [7]: 81.5% | growth [8]: 64.5% | growth [9]: 50.1%

Cc1ccc(/C=C/C(=O)c2ccc(S(=O)(=O)NCCNc3nc(Nc4ccc(F)cc4)nc(N(C)C)n3)cc2)cc1
growth [1]: 24.8% | growth [2]: 64.6% | growth [3]: -23% (active) | growth [4]: -8.7% (active) | growth [5]: -55.8% (active) | growth [6]: -51.7% (active) | growth [7]: -11.9% (active) | growth [8]: -53.8% (active) | growth [9]: -2.81% (active)

CNC(=O)c1cccc(N2CCc3c2ccc(NC(=O)Nc2ccc(N4CCN(C)CC4)c(C(F)(F)F)c2)c3F)c1
growth [1]: 94.5% | growth [2]: 11.6% | growth [3]: -96.1% (active) | growth [4]: -71.7% (active) | growth [5]: -79.8% (active) | growth [6]: -95.3% (active) | growth [7]: -94.1% (active) | growth [8]: -88.1% (active) | growth [9]: 90.4%

Cc1cccc2cc(-c3cc(-c4ccccc4)nc(=S)[nH]3)c(Cl)nc12
growth [1]: 72.9% | growth [2]: 53.1% | growth [3]: -6.63% (active) | growth [4]: 92% | growth [5]: 68.3% | growth [6]: 83.3% | growth [7]: 93.1% | growth [8]: 91.4% | growth [9]: 90.6%

Cc1ccc(S(=O)(=O)c2nc(-c3ccccc3)oc2S(=O)(=O)CC(=O)N2CCCC2)cc1
growth [1]: -70.4% (active) | growth [2]: -24.4% (active) | growth [3]: -99.3% (active) | growth [4]: -68.1% (active) | growth [5]: -40.7% (active) | growth [6]: 0.73% (active) | growth [7]: -91.1% (active) | growth [8]: 40.8% | growth [9]: -91.8% (active)

Clc1cccc(N/N=C/c2c[nH]c3ccccc23)n1
growth [1]: 27.4% | growth [2]: 3.11% (active) | growth [3]: 19.8% | growth [4]: 52.1% | growth [5]: 11.2% | growth [6]: 23.4% | growth [7]: 30.2% | growth [8]: 9.99% (active) | growth [9]: -10.1% (active)

O=C(c1ccc(-n2c(=O)[nH]c3ccccc3c2=O)cc1)N1CCOCC1
growth [1]: 99.7% | growth [2]: 75.6% | growth [3]: 102% | growth [4]: 97.1% | growth [5]: 101% | growth [6]: 99.2% | growth [7]: 116% | growth [8]: 114% | growth [9]: 94.7%

C/C(=N\N=C\c1ccc(N(C)C)cc1)c1ccc2c(c1)Nc1ccccc1S2
growth [1]: 44.6% | growth [2]: 58.2% | growth [3]: 51.1% | growth [4]: 35.3% | growth [5]: 35.8% | growth [6]: 31.4% | growth [7]: 54.4% | growth [8]: 60.9% | growth [9]: 8.43% (active)

O=S(=O)(c1ccc(Cl)cc1)c1nc(-c2ccccc2)oc1S(=O)(=O)c1ccc(Cl)cc1
growth [1]: 78.8% | growth [2]: 142% | growth [3]: 82.3% | growth [4]: 46.8% | growth [5]: 36.3% | growth [6]: 58.9% | growth [7]: 95.8% | growth [8]: 93.2% | growth [9]: 76%

O=C(CNc1nc(-c2ccccc2)cs1)Nc1cccc(Cl)c1
growth [1]: 7.64% (active) | growth [2]: 25.8% | growth [3]: 42.1% | growth [4]: 35.9% | growth [5]: 21.8% | growth [6]: 27.6% | growth [7]: 33.2% | growth [8]: 23.6% | growth [9]: 10.7%

O=c1c2ccccc2nc(COc2ccccc2)n1/N=C/c1ccc(N2CCCC2)cc1
growth [1]: 57.7% | growth [2]: 84.8% | growth [3]: 99.5% | growth [4]: 109% | growth [5]: 87.6% | growth [6]: 79.5% | growth [7]: 106% | growth [8]: 96.7% | growth [9]: 137%

N#Cc1c(NC(=O)c2cccc(C(F)(F)F)c2)sc2c1CCC(O)=C2
growth [1]: 16.5% | growth [2]: 44.6% | growth [3]: 9.7% (active) | growth [4]: 35.4% | growth [5]: 27.9% | growth [6]: 40.4% | growth [7]: 36.3% | growth [8]: 23.1% | growth [9]: -18.6% (active)

CC(C)NC(=O)c1cc(-c2ccc(NC(=O)Nc3ccc(N4CCN(C)CC4)c(C(F)(F)F)c3)cc2)nc2cccnc12
growth [1]: -16.6% (active) | growth [2]: -95.5% (active) | growth [3]: -96.5% (active) | growth [4]: -64.6% (active) | growth [5]: -75.6% (active) | growth [6]: -90.6% (active) | growth [7]: -97.9% (active) | growth [8]: -83.6% (active) | growth [9]: -90.9% (active)

CCOC(=O)C(Cc1ccccc1)N1C(=O)/C(=C/N2N=C(c3ccc(OC)cc3)CC2c2ccc3ccccc3c2)SC1=S (stereo not drawn)
growth [1]: 14.6% | growth [2]: -6.78% (active) | growth [3]: 16.3% | growth [4]: 13.4% | growth [5]: 0.163% (active) | growth [6]: 7.1% (active) | growth [7]: -92% (active) | growth [8]: 9.78% (active) | growth [9]: -34.1% (active)

CCC(C)S(=O)(=O)c1oc(-c2ccc(C)cc2)nc1S(=O)(=O)c1ccccc1 (stereo not drawn)
growth [1]: -73.5% (active) | growth [2]: -13.3% (active) | growth [3]: -98.2% (active) | growth [4]: -38.6% (active) | growth [5]: -56.5% (active) | growth [6]: -6.96% (active) | growth [7]: -84.6% (active) | growth [8]: -65% (active) | growth [9]: -93.4% (active)
